# Test results reported in the supplement of paper PMC8728848.
# This is one part of a sample in which the strongest signals are shown more often than they occur.
# Assays:
# Assay in all cases: glycan array binding signal (z-score within array); higher = stronger binding
# Details in all cases: glycan notation: IUPAC condensed, linker removed
# [1] = target: Fuc(a1-2)Gal(b1-3)GlcNAc(b1-2)Man(a1-3)[Fuc(a1-2)Gal(b1-3)GlcNAc(b1-2)Man(a1-6)]Man(b1-4)GlcNAc(b1-4)[Fuc(a1-6)]GlcNAc
# Procedure, shortened: (§1)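 From the Consortium for Functional Glycomics database, 3228 arrays were curated, keeping only those whose protein sequence was available. Binding is given as a within-array Z-score averaged across arrays sharing a protein sequence and across linkers. Negative Z-scores can be read as non-binding.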
# [2] = target: Fuc(a1-2)Gal(b1-3)GlcNAc(b1-3)[Gal(b1-4)GlcNAc(b1-6)]Gal(b1-4)Glc
# Procedure, shortened: as §1
# [3] = target: Fuc(a1-2)[Gal(a1-3)]Gal(b1-4)GlcNAc(b1-3)[Fuc(a1-2)[Gal(a1-3)]Gal(b1-4)GlcNAc(b1-6)]GalNAc
# Procedure, shortened: as §1
# [4] = target: Fuc(a1-2)[GalNAc(a1-3)]Gal(b1-3)GlcNAc(b1-3)GalNAc
# Procedure, shortened: as §1
# [5] = target: Fuc(a1-2)[GalNAc(a1-3)]Gal(b1-4)GlcNAc(b1-3)Gal(b1-4)GlcNAc(b1-3)Gal(b1-4)GlcNAc
# Procedure, shortened: as §1
# [6] = target: Fuc(a1-3)[Gal(b1-4)]GlcNAc(b1-2)Man
# Procedure, shortened: as §1
# Fuc(a1-4)GlcNAc = target: Fuc(a1-4)GlcNAc
# Procedure, shortened: as §1
# [7] = target: Gal(a1-3)[Gal(a1-4)]Gal(b1-4)GlcNAc
# Procedure, shortened: as §1
# Gal(a1-4)Gal(b1-4)GlcNAc = target: Gal(a1-4)Gal(b1-4)GlcNAc
# Procedure, shortened: as §1
# Gal(a1-6)Glc = target: Gal(a1-6)Glc
# Procedure, shortened: as §1
# Gal(b1-2)Gal = target: Gal(b1-2)Gal
# Procedure, shortened: as §1
# Gal(b1-3)GlcNAc = target: Gal(b1-3)GlcNAc
# Procedure, shortened: as §1
# [8] = target: Gal(b1-3)GlcNAc(a1-3)Gal(b1-4)GlcNAc
# Procedure, shortened: as §1
# Gal(b1-3)GlcNAc(b1-2)Man = target: Gal(b1-3)GlcNAc(b1-2)Man
# Procedure, shortened: as §1
# [9] = target: Gal(b1-3)GlcNAc(b1-3)Gal(b1-4)Glc
# Procedure, shortened: as §1
# [10] = target: Gal(b1-3)GlcNAc(b1-3)GalNAc
# Procedure, shortened: as §1
# [11] = target: Gal(b1-4)GlcNAc(b1-2)[Gal(b1-4)GlcNAc(b1-6)]Man(a1-6)[GlcNAc(b1-4)][Gal(b1-4)GlcNAc(b1-2)Man(a1-3)]Man(b1-4)GlcNAc(b1-4)GlcNAc
# Procedure, shortened: as §1
# [12] = target: Gal(b1-4)GlcNAc(b1-3)Gal(b1-4)GlcNAc(b1-3)Gal(b1-4)GlcNAc(b1-2)Man(a1-3)[Gal(b1-4)GlcNAc(b1-3)Gal(b1-4)GlcNAc(b1-3)Gal(b1-4)GlcNAc(b1-2)Man(a1-6)]Man(b1-4)GlcNAc(b1-4)[Fuc(a1-6)]GlcNAc
# Procedure, shortened: as §1
# [13] = target: Gal(b1-4)GlcNAc(b1-3)Gal(b1-4)GlcNAc(b1-3)Gal(b1-4)GlcNAc(b1-3)Gal(b1-4)GlcNAc(b1-3)Gal(b1-4)GlcNAc(b1-2)[Gal(b1-4)GlcNAc(b1-3)Gal(b1-4)GlcNAc(b1-3)Gal(b1-4)GlcNAc(b1-3)Gal(b1-4)GlcNAc(b1-3)Gal(b1-4)GlcNAc(b1-6)]Man(a1-6)[Gal(b1-4)GlcNAc(b1-3)Gal(b1-4)GlcNAc(b1-3)Gal(b1-4)GlcNAc(b1-3)Gal(b1-4)GlcNAc(b1-3)Gal(b1-4)GlcNAc(b1-2)Man(a1-3)]Man(b1-4)GlcNAc(b1-4)[Fuc(a1-6)]GlcNAc
# Procedure, shortened: as §1
# Gal3S(b1-3)GalNAc = target: Gal3S(b1-3)GalNAc
# Procedure, shortened: as §1
# Gal3S(b1-4)Glc = target: Gal3S(b1-4)Glc
# Procedure, shortened: as §1
# Gal3S4S(b1-4)GlcNAc = target: Gal3S4S(b1-4)GlcNAc
# Procedure, shortened: as §1
# GalNAc(a1-3)GalNAc = target: GalNAc(a1-3)GalNAc
# Procedure, shortened: as §1
# GalNAc(b1-4)GlcNAc = target: GalNAc(b1-4)GlcNAc
# Procedure, shortened: as §1
# [14] = target: GalNAc(b1-4)GlcNAc(b1-2)Man(a1-3)[GalNAc(b1-4)GlcNAc(b1-2)Man(a1-6)]Man(b1-4)GlcNAc(b1-4)GlcNAc
# Procedure, shortened: as §1
# GlcA(b1-3)GlcNAc = target: GlcA(b1-3)GlcNAc
# Procedure, shortened: as §1
# [15] = target: GlcNAc(a1-4)Gal(b1-4)GlcNAc(b1-3)Gal(b1-4)Glc
# Procedure, shortened: as §1
# [16] = target: GlcNAc(b1-2)Man(a1-3)[GlcNAc(b1-4)][GlcNAc(b1-2)Man(a1-6)]Man(b1-4)GlcNAc(b1-4)[Fuc(a1-6)]GlcNAc
# Procedure, shortened: as §1
# [17] = target: GlcNAc(b1-2)[GlcNAc(b1-4)]Man(a1-3)[GlcNAc(b1-4)][GlcNAc(b1-2)Man(a1-6)]Man(b1-4)GlcNAc(b1-4)GlcNAc
# Procedure, shortened: as §1
# [18] = target: GlcNAc(b1-2)[GlcNAc(b1-4)]Man(a1-3)[GlcNAc(b1-4)][GlcNAc(b1-2)[GlcNAc(b1-6)]Man(a1-6)]Man(b1-4)GlcNAc(b1-4)GlcNAc
# Procedure, shortened: as §1
binder,measurement,setting,value
SP15308A-bot-339-19-339 (Bacteroides ovatus) (protein) ACNNEWEDEQYEQYISFKSPIPAGGEGVTDIYVRYKEDGKVTYRLPIVVSGSTTNTLDREVHIAVDKDTLETLNIERFSIHRPGLWYTALEEDKYDFPKTVHISAGSSVEQLNIDFNLQGIDMLEKWVLPLTIVDDPSYNYKSHPRKNYAKALLRVIPFNNYSGSYTSSAMKVYTYINGKPDTNARTANKRTGYVINDNTVFFYAGLISEDLDKEVREKYKINVHFNEDGTLHMEQGDPTNKMKFELIGTPTYSKTSVMDATRPYLERRYVQIMFEYDFEDFSYGGNGVDVIPIKYKVEGSMTLQRNINTQIPDEDQQIEW,glycan array binding signal (z-score),[1],0.285
same,glycan array binding signal (z-score),[2],-0.461
same,glycan array binding signal (z-score),[3],8.34
same,glycan array binding signal (z-score),[4],0.521
same,glycan array binding signal (z-score),[5],0.178
same,glycan array binding signal (z-score),[6],0.187
same,glycan array binding signal (z-score),Fuc(a1-4)GlcNAc,19.1
same,glycan array binding signal (z-score),[7],1.28
same,glycan array binding signal (z-score),Gal(a1-4)Gal(b1-4)GlcNAc,0.261
same,glycan array binding signal (z-score),Gal(a1-6)Glc,0.432
same,glycan array binding signal (z-score),Gal(b1-2)Gal,0.055
same,glycan array binding signal (z-score),Gal(b1-3)GlcNAc,0.061
same,glycan array binding signal (z-score),[8],0.217
same,glycan array binding signal (z-score),Gal(b1-3)GlcNAc(b1-2)Man,2.76
same,glycan array binding signal (z-score),[9],-0.437
same,glycan array binding signal (z-score),[10],0.029
same,glycan array binding signal (z-score),[11],-0.304
same,glycan array binding signal (z-score),[12],2.77
same,glycan array binding signal (z-score),[13],0.968
same,glycan array binding signal (z-score),Gal3S(b1-3)GalNAc,0.97
same,glycan array binding signal (z-score),Gal3S(b1-4)Glc,0.257
same,glycan array binding signal (z-score),Gal3S4S(b1-4)GlcNAc,0.201
same,glycan array binding signal (z-score),GalNAc(a1-3)GalNAc,1.35
same,glycan array binding signal (z-score),GalNAc(b1-4)GlcNAc,1.18
same,glycan array binding signal (z-score),[14],1.54
same,glycan array binding signal (z-score),GlcA(b1-3)GlcNAc,-0.486
same,glycan array binding signal (z-score),[15],0.185
same,glycan array binding signal (z-score),[16],-0.474
same,glycan array binding signal (z-score),[17],1.11
same,glycan array binding signal (z-score),[18],-0.391
